Rows were chosen to be rich in hits. Some 0.3% of all compounds tested hit in one or more screens of this group.
hcGAS inh: blocks human cGAS activity; inhibition, % at 12.5 µM; 0.081% of 290,000 active; recombinant h-cGAS, ATP depletion, Kinase-Glo luminescence; Q8N884
Target sequence (Q8N884 whole entry, looked up): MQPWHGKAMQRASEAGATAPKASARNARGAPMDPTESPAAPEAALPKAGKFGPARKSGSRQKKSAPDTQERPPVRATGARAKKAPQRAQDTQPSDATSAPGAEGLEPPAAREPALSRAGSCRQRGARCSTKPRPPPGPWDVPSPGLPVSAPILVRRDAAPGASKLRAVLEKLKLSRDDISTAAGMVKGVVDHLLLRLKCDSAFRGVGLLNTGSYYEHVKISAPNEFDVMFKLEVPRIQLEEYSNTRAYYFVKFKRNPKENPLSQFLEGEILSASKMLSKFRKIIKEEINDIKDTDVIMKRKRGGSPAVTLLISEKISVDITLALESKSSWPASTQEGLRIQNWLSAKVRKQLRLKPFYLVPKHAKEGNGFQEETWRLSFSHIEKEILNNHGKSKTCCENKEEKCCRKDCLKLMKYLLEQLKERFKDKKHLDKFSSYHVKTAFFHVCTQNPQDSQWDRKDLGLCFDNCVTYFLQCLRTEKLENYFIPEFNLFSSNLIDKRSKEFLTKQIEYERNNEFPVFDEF
NPYLR7 agonist: activates Aedes aegypti NPYLR7 receptor. HEK293T NPYLR7/Galpha15, GCaMP6s calcium fluorescence. activation, % at 10 µM. 0.15% of 270,000 active. AID 1259423; in the data active = activation above about 40%
mcGAS inh: blocks mouse cGAS activity. Q8C6L5. recombinant cGAS, Kinase-Glo ATP depletion luminescence. inhibition, % at 12.5 µM. 0.15% of 160,000 active. AID 1259399
Each line names hits and unclear results; the compound was inactive in the other large screens; ! = a repeat was not active. Cut-off read from the data, not from the text of the source, unless noted: active = inhibition above about 40%; inactive = the rest.

CN(Cc1cc(-c2ccccc2)on1)C(=O)C1CC2(CCNCC2)CN1 (stereo not drawn)	none
COc1ccc(C2C(C(N)=O)=C(C)Nc3ncnn32)cc1 (stereo not drawn)	none
COCc1c(Br)c(C)nc(OCC(=O)N/N=C\c2cc(I)c(O)c(OC)c2)c1C#N	none
CCC(CC)C(=O)Nc1c(C)n(C)n(-c2ccccc2)c1=O	none
Cc1noc(C)c1CC(=O)NCc1cccc(C(F)(F)F)c1	none (no result: mcGAS inh)
Cc1ccnc(SCC(=O)NCc2ccccc2Sc2ccccc2CO)n1	none
CCOc1ccc2cc(-c3nc4ccccc4s3)c(=O)oc2c1	none
N#Cc1c(-c2ccccc2)cc(=O)n2c1[nH]c1ccccc12	none (no result: mcGAS inh)
C=CCSc1nc2c(c(=O)[nH]1)C(c1sccc1C)C(C(=O)OCC)=C(C)N2 (stereo not drawn)	none
Cc1c(NC(=O)COC(=O)C(C#N)=Cc2ccc(N(C)C)cc2)c(=O)n(-c2ccccc2)n1C	NPYLR7 agonist 50
O=C(O)CN1C(=O)/C(=C2\SC(=S)NC2=O)c2ccccc21	mcGAS inh 103
Cc1nc(CNC(=O)Cc2cnc3c(C)cccn23)nc2c1CCCC2	none (no result: mcGAS inh)
CCOC(=O)C(=O)N(C)c1c(CC)nc2c(OCc3ccccc3C(=O)OC)cccn12	none
O=C(O)c1ccc(-n2c(O)c(C=C3C=Nc4ccccc43)sc2=S)cc1	none
O=C(N1CCC(OCc2ccccn2)CC1)C1(N2CCCC2)CCCC1	none (no result: NPYLR7 agonist)
CC1C(=O)N(c2cccc(F)c2)CCN1C(=O)C1CC1 (stereo not drawn)	NPYLR7 agonist 44
Cc1ccc(C)c2sc(N3CCN(C(=O)C4CCCCC4)CC3)nc12	none
COc1cc(C=C(C#N)S(=O)(=O)c2cc(Cl)ccc2Cl)cc(OC)c1	none (no result: mcGAS inh)
O=C(CC(c1ccc(Cl)c(C(F)(F)F)c1)c1c[nH]c2ccccc12)NCCCN1CCOCC1 (stereo not drawn)	none
COCc1cc(C)nc(OCC(=O)N/N=C\c2cc(I)c(O)c(I)c2)c1C#N	mcGAS inh 57.9
COCC(=O)Nc1ccc(-n2nc(OCCc3ccc(OC)cc3)nc2-c2ccc(Cl)c(Cl)c2)cc1	none
O=c1c(N=Nc2ccccc2Cl)c(-c2ccccc2)[nH]n1-c1nc(-c2ccccc2)cs1	none
NC(=O)CN1c2cccc3cccc(c23)S1(=O)=O	NPYLR7 agonist 106.0 (no result: mcGAS inh)
COc1ccc(N2C(=O)c3ccccc3N(C)C2c2ccccn2)cc1 (stereo not drawn)	none
N#CC1C(=N)Oc2cc(O)ccc2C1c1ccc(Br)cc1 (stereo not drawn)	none (no result: mcGAS inh)
Cc1sc(=NC(=O)c2cccc(C(F)(F)F)c2)n(C(C)C(=O)NC2CC2)c1C (stereo not drawn)	hcGAS inh 184 (no result: mcGAS inh)
COc1cc(NC(=O)c2ccc(Cl)c(N3CCCC3=O)c2)c(OC)cc1Cl	none (no result: mcGAS inh)
CCC(CO)NC(=O)CN1CCN(c2ccc3c(c2)OCCO3)C1=O (stereo not drawn)	none (no result: mcGAS inh)
COc1ccc(-c2csc(NC(=O)CN3CC(C)CC(C)C3)n2)c(OC)c1 (stereo not drawn)	none (no result: mcGAS inh)
O=C(CC(c1cccc([N+](=O)[O-])c1)c1c[nH]c2ccccc12)NC1CC1 (stereo not drawn)	NPYLR7 agonist 41
O=C(CCl)N1CCN(c2cccc(Cl)c2)CC1	mcGAS inh 70
CCOC(=O)c1c(-c2ccccc2)csc1N=Cc1nc(-c2ccccc2)oc1O	NPYLR7 agonist 97
CC1C(=O)N(c2ccc(F)cc2F)CCN1C(=O)c1cccc(F)c1 (stereo not drawn)	mcGAS inh 71.9
COc1ccc(Cl)cc1NC(=O)/C(C#N)=C/c1coc2ccc(C)cc2c1=O	NPYLR7 agonist 50 (no result: mcGAS inh)
O=C1c2ccc(-c3nc4ccccc4c(=O)o3)cc2C(=O)N1c1nc2ccccc2s1	mcGAS inh 44.7
O=C(CNCc1ccco1)N1CC(=O)N(c2cccc(Cl)c2)C1	none (no result: mcGAS inh)
OC[C@H]1O[C@@H](n2cnc3c(NC4CCCC4)nc(Cl)nc32)[C@@H](O)C1O (stereo partly drawn)	none (no result: mcGAS inh)
O=C(Nc1ccc(NC2CCCCC2)cc1)c1nccc2ccccc12	none (no result: mcGAS inh)
CCC1CN(C(=O)c2cc(C(C)C)no2)CCC(=O)N1Cc1ccccc1 (stereo not drawn)	none
Cn1c(C(=O)NNC(=O)c2ccco2)c(Br)c2ccccc21	none
CN(Cc1cnc2ccccc2n1)C(=O)C1CC2(CCNCC2)CN1 (stereo not drawn)	NPYLR7 agonist 58.3
Nc1c(S(=O)(=O)O)cc(Nc2ccc(Nc3nc(Cl)nc(Nc4ccc(S(=O)(=O)O)cc4)n3)c(S(=O)(=O)O)c2)c2c1C(=O)c1ccccc1C2=O	mcGAS inh 67.0
C/C(=C\c1ccco1)CN1CCC(NS(C)(=O)=O)CC1	none (no result: mcGAS inh)
COc1cc(C2CN(C(=O)CC(C)(C)C)CC2C(=O)NCC(C)C)cc(OC)c1OC (stereo not drawn)	none (no result: mcGAS inh)
COc1cc(C)c(CN2CCN(Cc3nc4cc(Cl)ccc4c(=O)[nH]3)CC2)cc1OC	none (no result: mcGAS inh)
CNS(=O)(=O)c1ccc(Cl)c(C(=O)Nc2nc(C)cs2)c1	none (no result: mcGAS inh)
Cc1cccc(-n2nc(C(=O)Nc3cccc(F)c3)c(=O)n(Cc3ccccc3F)c2=O)c1	none
Nc1c(O)ccc2c1C(=O)c1ccccc1C2=O	none
Oc1ccccc1C(Nc1ccccn1)c1ccc2cccnc2c1O (stereo not drawn)	none (no result: mcGAS inh)
COc1ccc(C=C(C#N)c2nc(-c3ccc(F)cc3)cs2)cc1O	none
O=C(Nc1ccc(Cl)cn1)c1ccc(Cn2cc(Br)c([N+](=O)[O-])n2)cc1	none (no result: mcGAS inh)
CN1CCN(Cc2c(O)ccc3c2O/C(=C\c2cc4cc(Br)ccc4o2)C3=O)CC1	NPYLR7 agonist 61.9
COc1ccc(-n2nc(C)c(-c3ccccc3)c2NC(=O)CN(C(=O)c2ccc(F)cc2)C(C)C)cc1	none
O=C(O)CN1C(=O)/C(=C\c2ccc(OC(=O)c3ccc(Cl)cc3)cc2)SC1=S	none
COc1cc(C=C(C#N)S(=O)(=O)c2cc(Cl)ccc2Cl)cc(Br)c1O	NPYLR7 agonist 66.3 (no result: mcGAS inh)
Nc1ncn([C@@H]2O[C@H](CO)[C@@H](O)[C@H]2O)c(=O)n1	NPYLR7 agonist 46!
CC1CCCN(S(=O)(=O)c2ccc(CNC(=O)c3ccc(Cl)cc3)s2)C1 (stereo not drawn)	none (no result: mcGAS inh)
CC(=O)Oc1ccc2c(c1OC(C)=O)C(=O)c1ccccc1C2=O	none
COc1cc(Br)c(O)c(/C=N\n2c(C)n[nH]c2=S)c1	NPYLR7 agonist 134 (no result: mcGAS inh)
CC(C)NC[C@H](O)c1ccc(O)c(O)c1	NPYLR7 agonist 85!
N#CC(=CC=Cc1ccco1)C(N)=S	hcGAS inh 61, mcGAS inh 79
C[n+]1c2cc(N)ccc2cc2ccc(N)cc21	hcGAS inh 67.8, NPYLR7 agonist 119.9 (no result: mcGAS inh)
O=C(Nc1nnc(SCc2cc(F)cc(F)c2)s1)C1CC1	none
COc1ccc2nc(NC(=O)/C=C/c3ccc(Br)cc3)sc2c1	none
Clc1ccc(C2=Nc3ncnn3C(c3ccc(Cl)cc3)C2)cc1 (stereo not drawn)	none (no result: mcGAS inh)
Cc1cc(-c2ccco2)nc2cc3c(cc12)OCO3	none (no result: mcGAS inh)
Cc1nn(Cc2ccccc2Cl)c2sc(C(=O)N(CC(N)=O)c3ccccc3)cc12	none (no result: mcGAS inh)
CCCCN(CC(=O)N(CCc1c[nH]c2ccccc12)Cc1ccccc1)C(=O)C(C)(C)CCl	none
COC(=O)c1ccc2c(=O)n(-c3cc(OC)cc(OC)c3)c(N3CCCC3)nc2c1	none
O=c1oc2c(Br)c(O)c(Br)cc2s1	hcGAS inh 41.2, mcGAS inh 75.7
COc1ccc(C2=NN(C(=O)CN3CCOCC3)C(c3nc4ccccc4[nH]3)C2)cc1 (stereo not drawn)	NPYLR7 agonist 51.6
N#CC(C#N)=c1c2nn(Cc3ccccc3)nc2c(=C(C#N)C#N)c2nn(Cc3ccccc3)nc12	none
Cc1sc2nc(C(C)OC(=O)CN3C(=O)C4CCCCC4C3=O)[nH]c(=O)c2c1C (stereo not drawn)	none (no result: mcGAS inh)
